In article PMC7862700, “An all-to-all approach to the identification of sequence-specific readers for epigenetic DNA modifications on cytosine” one finds binding signal data, which are given here for seven sequences.

Common to all, as to experiment: DAPPL (digital affinity profiling via proximity ligation, sequencing); 10 mM Tris-HCl pH 7.5, 50 mM NaCl, 1 mM DTT, 4% glycerol, room temperature, 30 min; GST-TFs on glutathione beads, 16-mer random dsDNA library, 0.1% formaldehyde crosslink after washing; high values mean tight binding
What all share (details): protein: recombinant; tags: N-terminal GST; dsDNA, one strand shown

In assay [1] the target is T1, FLI1 (Homo sapiens, UniProt Q01543 1-452).
T1 sequence: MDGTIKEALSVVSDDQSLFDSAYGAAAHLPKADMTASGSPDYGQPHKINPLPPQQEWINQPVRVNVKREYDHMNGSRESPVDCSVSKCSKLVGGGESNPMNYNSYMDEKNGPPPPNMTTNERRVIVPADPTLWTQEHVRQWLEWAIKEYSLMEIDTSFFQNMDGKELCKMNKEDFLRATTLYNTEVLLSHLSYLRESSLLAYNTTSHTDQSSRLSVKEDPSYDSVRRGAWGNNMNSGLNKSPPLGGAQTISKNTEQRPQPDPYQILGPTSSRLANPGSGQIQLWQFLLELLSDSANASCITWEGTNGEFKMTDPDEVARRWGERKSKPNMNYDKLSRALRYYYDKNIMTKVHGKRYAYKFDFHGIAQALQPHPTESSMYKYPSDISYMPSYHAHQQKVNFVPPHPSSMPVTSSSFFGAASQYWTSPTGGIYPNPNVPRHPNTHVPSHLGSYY
An outline of the steps: (§1)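 Sequencing on an Illumina NextSeq500 followed washing, crosslinking with 0.1% formaldehyde, proximity ligation (BsaI/T4 ligase, 1 h, 37 °C) and PCR amplification of pools that had been incubated for 30 min at room temperature with 200 nmole of a random double-stranded 16-mer DNA library in Tris/NaCl/DTT/glycerol buffer. Each pool held DNA-barcoded human transcription factors, expressed in yeast as GST fusions and captured on glutathione beads, plus a tag-only sample. Binding signal is a hexamer's read frequency for a factor divided by its frequency in the tag-only sample.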

For assay [2], the target named is T2, ELK1 (Homo sapiens, UniProt P19419 1-428).
T2 sequence: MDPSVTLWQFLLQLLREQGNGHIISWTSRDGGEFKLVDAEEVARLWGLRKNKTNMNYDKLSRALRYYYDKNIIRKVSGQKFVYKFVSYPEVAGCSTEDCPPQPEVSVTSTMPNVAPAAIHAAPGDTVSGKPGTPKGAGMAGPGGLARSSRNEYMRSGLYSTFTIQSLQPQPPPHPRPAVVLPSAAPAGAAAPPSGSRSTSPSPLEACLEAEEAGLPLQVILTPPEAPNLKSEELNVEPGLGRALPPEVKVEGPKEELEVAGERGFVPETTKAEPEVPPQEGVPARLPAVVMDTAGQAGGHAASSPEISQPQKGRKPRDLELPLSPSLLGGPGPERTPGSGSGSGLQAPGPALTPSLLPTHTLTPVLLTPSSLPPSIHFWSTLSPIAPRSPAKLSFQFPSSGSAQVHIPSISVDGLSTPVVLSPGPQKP
In short, it runs like this: as §1

The target in assay [3] is T3, GABPA (Homo sapiens, UniProt Q06546 1-454).
T3 sequence: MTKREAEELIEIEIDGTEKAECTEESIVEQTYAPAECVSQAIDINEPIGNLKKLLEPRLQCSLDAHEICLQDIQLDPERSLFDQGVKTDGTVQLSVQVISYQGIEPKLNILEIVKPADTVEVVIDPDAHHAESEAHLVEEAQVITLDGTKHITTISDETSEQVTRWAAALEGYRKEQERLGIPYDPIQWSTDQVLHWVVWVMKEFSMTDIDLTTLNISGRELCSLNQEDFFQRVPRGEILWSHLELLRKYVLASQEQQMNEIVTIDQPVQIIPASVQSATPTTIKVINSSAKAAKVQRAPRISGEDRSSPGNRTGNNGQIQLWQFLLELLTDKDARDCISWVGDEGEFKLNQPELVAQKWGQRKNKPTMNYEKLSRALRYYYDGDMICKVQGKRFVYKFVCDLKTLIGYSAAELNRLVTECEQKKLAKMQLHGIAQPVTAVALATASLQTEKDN
In short, it runs like this: as §1

Assay [4] has as its target T4, ERG (Homo sapiens, UniProt P11308 1-479).
T4 sequence: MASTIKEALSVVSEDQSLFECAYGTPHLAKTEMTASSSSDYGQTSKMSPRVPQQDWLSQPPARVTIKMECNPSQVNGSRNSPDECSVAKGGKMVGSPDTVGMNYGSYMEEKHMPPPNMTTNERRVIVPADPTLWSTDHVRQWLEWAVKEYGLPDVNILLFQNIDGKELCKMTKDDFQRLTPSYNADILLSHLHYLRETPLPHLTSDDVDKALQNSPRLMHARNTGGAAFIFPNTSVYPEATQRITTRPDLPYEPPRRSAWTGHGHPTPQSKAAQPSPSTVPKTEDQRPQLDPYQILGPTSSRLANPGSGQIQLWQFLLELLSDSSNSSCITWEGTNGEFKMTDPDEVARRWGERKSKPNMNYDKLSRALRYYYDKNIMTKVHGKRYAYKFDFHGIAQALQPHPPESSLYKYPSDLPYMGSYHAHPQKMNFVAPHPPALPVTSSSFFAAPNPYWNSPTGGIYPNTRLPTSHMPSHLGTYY
An outline of the steps: as §1

For assay [5], the target named is ELF1 (Homo sapiens, UniProt P32519 1-619). In short, it runs like this: as §1
Chain of ELF1 (P32519 whole entry): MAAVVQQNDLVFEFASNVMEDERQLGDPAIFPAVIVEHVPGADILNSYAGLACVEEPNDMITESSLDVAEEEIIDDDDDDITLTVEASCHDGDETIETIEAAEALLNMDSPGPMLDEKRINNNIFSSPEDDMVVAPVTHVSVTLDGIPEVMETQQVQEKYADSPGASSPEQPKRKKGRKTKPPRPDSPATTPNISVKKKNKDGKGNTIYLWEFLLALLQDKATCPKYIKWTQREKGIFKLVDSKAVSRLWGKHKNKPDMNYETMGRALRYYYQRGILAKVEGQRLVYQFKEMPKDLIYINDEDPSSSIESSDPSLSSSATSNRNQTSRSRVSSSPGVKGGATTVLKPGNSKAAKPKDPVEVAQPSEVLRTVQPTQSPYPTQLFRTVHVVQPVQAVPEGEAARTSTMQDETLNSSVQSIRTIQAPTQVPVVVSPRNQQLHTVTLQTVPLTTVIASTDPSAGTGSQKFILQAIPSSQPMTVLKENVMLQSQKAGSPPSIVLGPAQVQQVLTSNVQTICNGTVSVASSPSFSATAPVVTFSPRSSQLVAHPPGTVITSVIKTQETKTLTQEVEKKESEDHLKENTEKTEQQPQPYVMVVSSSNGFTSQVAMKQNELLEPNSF
In assay [6] the target is T5, EHF (Homo sapiens, UniProt Q9NZC4 1-300).
T5 sequence: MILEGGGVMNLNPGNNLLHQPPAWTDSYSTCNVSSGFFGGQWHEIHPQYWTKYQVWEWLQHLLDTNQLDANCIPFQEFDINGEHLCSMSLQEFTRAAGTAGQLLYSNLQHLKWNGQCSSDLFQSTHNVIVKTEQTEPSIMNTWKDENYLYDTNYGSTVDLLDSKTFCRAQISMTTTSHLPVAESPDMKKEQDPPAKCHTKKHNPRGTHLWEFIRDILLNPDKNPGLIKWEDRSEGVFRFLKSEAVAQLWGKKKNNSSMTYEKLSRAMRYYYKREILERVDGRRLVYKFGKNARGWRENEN
In short, it runs like this:
as §1

Assay [7] addresses SPI1 (Homo sapiens, UniProt P17947 1-270). An outline of the steps:
as §1

For assay [8], the target named is SPIB (Homo sapiens, UniProt Q01892 1-262). In short, it runs like this:
as §1

For assay [9], the target named is T6, ELK3 (Homo sapiens, UniProt P41970 1-407).
T6 sequence: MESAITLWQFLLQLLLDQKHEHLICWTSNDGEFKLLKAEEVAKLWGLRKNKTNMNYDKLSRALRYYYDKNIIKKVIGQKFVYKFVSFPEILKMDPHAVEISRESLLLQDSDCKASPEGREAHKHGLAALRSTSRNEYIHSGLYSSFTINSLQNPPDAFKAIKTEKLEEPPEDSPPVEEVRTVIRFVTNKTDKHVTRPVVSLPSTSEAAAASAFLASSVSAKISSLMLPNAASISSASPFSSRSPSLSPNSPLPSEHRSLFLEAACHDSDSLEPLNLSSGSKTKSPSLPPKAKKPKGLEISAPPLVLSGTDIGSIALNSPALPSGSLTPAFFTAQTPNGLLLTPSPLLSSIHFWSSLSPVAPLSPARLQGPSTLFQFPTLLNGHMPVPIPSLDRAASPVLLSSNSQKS
An outline of the steps: as §1

Chain of SPIB (Q01892 whole entry): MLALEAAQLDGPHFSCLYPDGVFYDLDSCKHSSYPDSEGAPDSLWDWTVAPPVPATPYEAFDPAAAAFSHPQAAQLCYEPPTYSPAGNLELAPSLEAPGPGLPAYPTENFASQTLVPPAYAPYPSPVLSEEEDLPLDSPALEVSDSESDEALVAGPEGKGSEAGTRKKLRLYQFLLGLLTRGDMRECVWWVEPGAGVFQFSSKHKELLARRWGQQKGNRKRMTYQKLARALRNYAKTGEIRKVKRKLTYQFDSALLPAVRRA

As to CCCTAT, the binding signal in [1] was 1.33 fold enrichment (6-mer frequency, TF over GST control); in assay [2] it was 1.33 fold enrichment (6-mer frequency, TF over GST control); in assay [3] it was 1.32 fold enrichment (6-mer frequency, TF over GST control); in [4] it was 1.32 fold enrichment (6-mer frequency, TF over GST control); in [5], 1.32 fold enrichment (6-mer frequency, TF over GST control); in assay [6], 1.25 fold enrichment (6-mer frequency, TF over GST control). Further, the binding signal is 1.45 fold enrichment (6-mer frequency, TF over GST control) in assay [7]; 1.35 fold enrichment (6-mer frequency, TF over GST control) in assay [8]; 1.46 fold enrichment (6-mer frequency, TF over GST control) in [9].

As for ATAACT, the binding signal in assay [1] is 1.23 fold enrichment (6-mer frequency, TF over GST control); in [2], 1.21 fold enrichment (6-mer frequency, TF over GST control); in [3], 1.29 fold enrichment (6-mer frequency, TF over GST control); in [4] it was 1.22 fold enrichment (6-mer frequency, TF over GST control); in assay [5] it was 1.32 fold enrichment (6-mer frequency, TF over GST control); in [6], 1.24 fold enrichment (6-mer frequency, TF over GST control). Further, the binding signal in [7] was 1.22 fold enrichment (6-mer frequency, TF over GST control); in assay [8], 1.36 fold enrichment (6-mer frequency, TF over GST control); in assay [9], 1.22 fold enrichment (6-mer frequency, TF over GST control).

In the case of TTTCCC, the binding signal in [1] is 1.65 fold enrichment (6-mer frequency, TF over GST control); in [2] it was 1.69 fold enrichment (6-mer frequency, TF over GST control); in [3], 1.76 fold enrichment (6-mer frequency, TF over GST control); in [4], 1.88 fold enrichment (6-mer frequency, TF over GST control); in assay [5], 1.61 fold enrichment (6-mer frequency, TF over GST control); in [6], 1.69 fold enrichment (6-mer frequency, TF over GST control). Also, the binding signal in assay [7] was 1.69 fold enrichment (6-mer frequency, TF over GST control); in assay [8] it was 1.81 fold enrichment (6-mer frequency, TF over GST control); in [9], 1.75 fold enrichment (6-mer frequency, TF over GST control).

In the case of CTTGAT, the binding signal in assay [1] was 1.52 fold enrichment (6-mer frequency, TF over GST control); in assay [2], 1.53 fold enrichment (6-mer frequency, TF over GST control); in assay [3], 1.52 fold enrichment (6-mer frequency, TF over GST control); in assay [4], 1.34 fold enrichment (6-mer frequency, TF over GST control); in assay [5], 1.42 fold enrichment (6-mer frequency, TF over GST control); in assay [6], 1.51 fold enrichment (6-mer frequency, TF over GST control). Moreover, the binding signal in assay [7] was 1.27 fold enrichment (6-mer frequency, TF over GST control); in assay [8], 1.41 fold enrichment (6-mer frequency, TF over GST control); in [9], 1.34 fold enrichment (6-mer frequency, TF over GST control).

Regarding TTAAGG, the binding signal in assay [1] was 1.14 fold enrichment (6-mer frequency, TF over GST control); in assay [2], 1.14 fold enrichment (6-mer frequency, TF over GST control); in [3], 1.2 fold enrichment (6-mer frequency, TF over GST control); in assay [4], 1.18 fold enrichment (6-mer frequency, TF over GST control); in assay [5] it was 1.13 fold enrichment (6-mer frequency, TF over GST control); in [6] it was 1.13 fold enrichment (6-mer frequency, TF over GST control). For the same sequence, the binding signal in assay [7] is 1.26 fold enrichment (6-mer frequency, TF over GST control); in assay [8] it was 1.15 fold enrichment (6-mer frequency, TF over GST control); in assay [9], 1.06 fold enrichment (6-mer frequency, TF over GST control).

GTTTCC: the binding signal in assay [1] was 2.66 fold enrichment (6-mer frequency, TF over GST control); in assay [2], 2.9 fold enrichment (6-mer frequency, TF over GST control); in assay [3], 2.56 fold enrichment (6-mer frequency, TF over GST control); in assay [4] it was 3.43 fold enrichment (6-mer frequency, TF over GST control); in [5] it was 2.58 fold enrichment (6-mer frequency, TF over GST control); in [6] it was 2.77 fold enrichment (6-mer frequency, TF over GST control). The binding signal in assay [7] is 2.67 fold enrichment (6-mer frequency, TF over GST control); in [8], 2.84 fold enrichment (6-mer frequency, TF over GST control); in [9], 2.9 fold enrichment (6-mer frequency, TF over GST control).

As for TAATTG, the binding signal in assay [1] was 1.38 fold enrichment (6-mer frequency, TF over GST control); in assay [2] it was 1.43 fold enrichment (6-mer frequency, TF over GST control); in assay [3] it was 1.38 fold enrichment (6-mer frequency, TF over GST control); in [4] it was 1.27 fold enrichment (6-mer frequency, TF over GST control); in [5], 1.3 fold enrichment (6-mer frequency, TF over GST control); in assay [6], 1.37 fold enrichment (6-mer frequency, TF over GST control). The binding signal was 1.47 fold enrichment (6-mer frequency, TF over GST control) in assay [7]; 1.37 fold enrichment (6-mer frequency, TF over GST control) in [8]; 1.5 fold enrichment (6-mer frequency, TF over GST control) in assay [9].
